This is part of a sample that, as a whole, favours compounds with a hit. Of some 83,000 tested, about 20% had one in any assay.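 Compound tested at a single concentration for 48 hours in 96-well plates; a percent growth value below 10 was scored as active.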 The source made the active and inactive calls.
Tests used:
Test in all cases: NCI-60 one-dose screen, 48 h (100 = growth as untreated, 0 = no growth, -100 = all killed)
Conditions in all cases: 10 µM unless noted
SNB-75 CNS = tested on: SNB-75 CNS
SNB-19 CNS = tested on: SNB-19 CNS
U251 CNS = tested on: U251 CNS
SK-MEL-5 melanoma = tested on: SK-MEL-5 melanoma
UACC-62 melanoma = tested on: UACC-62 melanoma
SK-MEL-28 melanoma = tested on: SK-MEL-28 melanoma
SK-MEL-2 melanoma = tested on: SK-MEL-2 melanoma
SN12C renal = tested on: SN12C renal
UO-31 renal = tested on: UO-31 renal
TK-10 renal = tested on: TK-10 renal
ACHN renal = tested on: ACHN renal
CCRF-CEM leukemia = tested on: CCRF-CEM leukemia
MOLT-4 leukemia = tested on: MOLT-4 leukemia
HT29 colon = tested on: HT29 colon
LOX IMVI melanoma = tested on: LOX IMVI melanoma
EKVX NSCLC = tested on: EKVX NSCLC
A498 renal = tested on: A498 renal
PC-3 prostate = tested on: PC-3 prostate
CAKI-1 renal = tested on: CAKI-1 renal

Measured: growth

CC(=O)Oc1ccc(Cl)cc1CN(C(C)=O)C1CCCCC1
inactive: SNB-75 CNS 93.7% | SNB-19 CNS 95.7% | U251 CNS 95.9% | SK-MEL-5 melanoma 101% | UACC-62 melanoma 86.8% | SK-MEL-28 melanoma 106% | SK-MEL-2 melanoma 112% | SN12C renal 97.3% | UO-31 renal 90.5% | TK-10 renal 110% | ACHN renal 102% | CCRF-CEM leukemia 87.9% | MOLT-4 leukemia 85.9%

CN1CCN=C1c1ccc(NC(=O)c2ccc(C(=O)Nc3ccc(C4=NCCN4C)cc3)cc2)cc1
inactive: HT29 colon 98.8% | SNB-75 CNS 91.2% | SNB-19 CNS 92% | U251 CNS 93.6% | SK-MEL-5 melanoma 84.7% | UACC-62 melanoma 91.8% | LOX IMVI melanoma 94.2% | SK-MEL-28 melanoma 110% | SK-MEL-2 melanoma 121% | EKVX NSCLC 89.1% | SN12C renal 98.1% | UO-31 renal 82.3% | TK-10 renal 90.4% | ACHN renal 99.3% | A498 renal 117% | CCRF-CEM leukemia 110%

O=C(/C=C/c1cccc(Cl)c1)c1ccc(O)c(CN2CCN(c3cc4c(cc3F)c(=O)c(C(=O)O)cn4C3CC3)CC2)c1
active: HT29 colon 4.36%
inactive: SNB-75 CNS 28.7% | SNB-19 CNS 35.9% | PC-3 prostate 19.9% | SK-MEL-5 melanoma 24.5% | UACC-62 melanoma 34.9% | LOX IMVI melanoma 11.7% | SK-MEL-28 melanoma 58.8% | SK-MEL-2 melanoma 53.7% | EKVX NSCLC 55.7% | SN12C renal 18.9% | UO-31 renal 21.5% | TK-10 renal 48.1% | ACHN renal 27.7% | CAKI-1 renal 44.6% | A498 renal 25.9% | CCRF-CEM leukemia 25.1% | MOLT-4 leukemia 59.9%

Cn1cc(-c2nonc2-c2c[nH]c3ccc(F)cc23)c2cccnc21
inactive: SNB-75 CNS 56.3% | SNB-19 CNS 90.2% | U251 CNS 84.4% | SK-MEL-5 melanoma 78.2% | UACC-62 melanoma 64.4% | SK-MEL-28 melanoma 98.4% | SK-MEL-2 melanoma 90.1% | EKVX NSCLC 63% | SN12C renal 85.5% | UO-31 renal 63.3% | TK-10 renal 85.9% | ACHN renal 78.5% | CAKI-1 renal 63.9% | A498 renal 85.1% | CCRF-CEM leukemia 83% | MOLT-4 leukemia 63.4%

CC(=O)c1cc2c(N)c(C(=O)Nc3ccccc3)sc2nc1C
inactive: SNB-75 CNS 66.8% | SNB-19 CNS 68.4% | U251 CNS 73.5% | PC-3 prostate 81% | UACC-62 melanoma 31.5% | LOX IMVI melanoma 85.4% | SK-MEL-28 melanoma 78.4% | SK-MEL-2 melanoma 33.3% | EKVX NSCLC 70.1% | SN12C renal 90.8% | UO-31 renal 90.8% | TK-10 renal 76.4% | ACHN renal 91.7% | A498 renal 22% | CCRF-CEM leukemia 84.5% | MOLT-4 leukemia 85.6%

O=c1nc2oc3ccc4ccccc4c3cc-2s1
active: SNB-75 CNS -16.1% | A498 renal -1.24%
inactive: HT29 colon 15.2% | SNB-19 CNS 31.9% | U251 CNS 12.5% | SK-MEL-5 melanoma 10.8% | UACC-62 melanoma 37.6% | SK-MEL-28 melanoma 56.7% | SK-MEL-2 melanoma 31.9% | EKVX NSCLC 46.1% | SN12C renal 41.1% | UO-31 renal 46.9% | TK-10 renal 54.7% | ACHN renal 41% | CAKI-1 renal 22.1% | CCRF-CEM leukemia 13.7% | MOLT-4 leukemia 25.1%

O=C(C(=O)c1ccc2c(c1)OCO2)c1ccc2c(c1)OCO2
inactive: HT29 colon 103% | SNB-75 CNS 90.3% | SNB-19 CNS 104% | U251 CNS 103% | PC-3 prostate 100% | UACC-62 melanoma 105% | LOX IMVI melanoma 106% | SK-MEL-28 melanoma 110% | EKVX NSCLC 124% | SN12C renal 107% | UO-31 renal 100% | TK-10 renal 105% | ACHN renal 111% | CAKI-1 renal 107% | A498 renal 98.1% | CCRF-CEM leukemia 95.6% | MOLT-4 leukemia 117%

O=C1Nc2cc(-c3ccc(O)cc3)ccc2/C1=C/c1ccc[nH]1
active: HT29 colon 8.88% | SK-MEL-5 melanoma -17.3% | LOX IMVI melanoma -6.81% | SK-MEL-2 melanoma 2.16% | UO-31 renal -3.39% | ACHN renal 4.81% | CAKI-1 renal 2.43% | A498 renal -3.08% | MOLT-4 leukemia 7.4%
inactive: SNB-75 CNS 19% | SNB-19 CNS 27.8% | U251 CNS 18.9% | UACC-62 melanoma 15.7% | SK-MEL-28 melanoma 23.6% | EKVX NSCLC 12% | SN12C renal 13.6% | TK-10 renal 17.7%

COc1ccc(NC2=C(Sc3nc(C)cc(C)n3)C(=O)N(Cc3ccccc3)C2=O)cc1Cl
inactive: HT29 colon 60.1% [30 µM] | SNB-75 CNS 84.4% [30 µM] | SNB-19 CNS 95.4% [30 µM] | U251 CNS 86.9% [30 µM] | SK-MEL-5 melanoma 57.9% [30 µM] | UACC-62 melanoma 71.5% [30 µM] | LOX IMVI melanoma 93.2% [30 µM] | SK-MEL-28 melanoma 103% [30 µM] | SK-MEL-2 melanoma 96.5% [30 µM] | EKVX NSCLC 84.5% [30 µM] | SN12C renal 91.8% [30 µM] | UO-31 renal 84.2% [30 µM] | TK-10 renal 111% [30 µM] | ACHN renal 103% [30 µM] | CAKI-1 renal 95.7% [30 µM] | A498 renal 80.4% [30 µM] | CCRF-CEM leukemia 54.6% [30 µM] | MOLT-4 leukemia 45% [30 µM]

NNCCc1ccc(NC(=O)CCCc2ccc(/C=C/C(=O)NO)cc2)cc1
inactive: HT29 colon 66.4% | SNB-75 CNS 53% | SNB-19 CNS 58.5% | U251 CNS 22.1% | PC-3 prostate 53.9% | UACC-62 melanoma 43% | LOX IMVI melanoma 44% | SK-MEL-28 melanoma 73.2% | SK-MEL-2 melanoma 52.4% | EKVX NSCLC 69.2% | SN12C renal 55.8% | UO-31 renal 49.2% | TK-10 renal 76.5% | ACHN renal 88.3% | CAKI-1 renal 93.6% | A498 renal 47% | CCRF-CEM leukemia 16.5% | MOLT-4 leukemia 12.1%

NC(=O)c1cc(Cl)ccc1NC(=O)/C=C/c1ccccc1
inactive: SNB-19 CNS 26.7% | U251 CNS 29.8% | UACC-62 melanoma 47.7% | LOX IMVI melanoma 53.3% | SK-MEL-28 melanoma 40.6% | SK-MEL-2 melanoma 57.7% | EKVX NSCLC 41% | SN12C renal 49% | UO-31 renal 41.3% | TK-10 renal 45.1% | ACHN renal 59.8% | CAKI-1 renal 56.5% | A498 renal 54.1% | MOLT-4 leukemia 28.4%
active: HT29 colon 8.83% | SNB-75 CNS 0.0967% | SK-MEL-5 melanoma 5.23% | CCRF-CEM leukemia 3.8%

COc1cc(/C=C/c2cc(/C=C/c3ccc(O)c(OC)c3)n(-c3c(C)cccc3C)c(=O)n2)ccc1O
active: HT29 colon -37.8% | SNB-75 CNS -12.4% | U251 CNS 2.81% | PC-3 prostate -2.22% | UACC-62 melanoma -11.3% | LOX IMVI melanoma 0.0749% | SK-MEL-28 melanoma 0.867% | SK-MEL-2 melanoma -6.04% | UO-31 renal 1.61% | ACHN renal 6.48% | A498 renal -6.94% | MOLT-4 leukemia 6.55%
inactive: SNB-19 CNS 13.9% | EKVX NSCLC 17.7% | SN12C renal 11.6% | TK-10 renal 27.4% | CAKI-1 renal 17.2%

COc1cc(-c2nc(C(=O)NCC(=O)NO)nn2-c2ccc(Cl)cc2)cc(OC)c1OC
inactive: HT29 colon 96.4% | SNB-75 CNS 87.7% | SNB-19 CNS 100% | U251 CNS 96.1% | PC-3 prostate 87.9% | LOX IMVI melanoma 95.9% | SK-MEL-2 melanoma 95.4% | EKVX NSCLC 103% | UO-31 renal 83.5% | TK-10 renal 96.9% | ACHN renal 98.9% | CAKI-1 renal 89.3% | A498 renal 110% | CCRF-CEM leukemia 107% | MOLT-4 leukemia 97.4%

Source: PubChem BioAssay (NCI)
